Only some compounds are listed: those with a hit (about 3.3% of all), similar ones and a draw of the others.
TbPYK inhibitor: T. brucei pyruvate kinase inhibition | AID 624173 | Potency, µM (highest dose often 76.8 µM), without a hit: top-dose activity, negative = inhibition, most hits filed as inhibitors | 0.12% of 410,000 active | TbPYK enzyme, Kinase-Glo Plus ATP luminescence, 45 min; note: % is set by controls: 0 for no effect and ±100 for the full control effect; nearly all actives have a fitted effect of over 50% in size
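Screened from lowest to highest concentration, compounds were pinned into TbPYK/substrate mixtures, and ADP (130 uM final) was added. Plates sat at room temperature for 45 min prior to Kinase-Glo Plus detection by luminescence.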
RE007 growth inh: less growth of the S. pombe RE007 Vpr strain. S. pombe RE007 Vpr strain, BacTiter-Glo ATP luminescence, 24 h. Potency, µM (doses to about 92.2 µM), for the others: at the top dose activity change, negative = less growth, hits mostly inhibitors. 0.21% of 360,000 active. AID 651644; active = well fitted falling curve with a large enough effect; inconclusive = small, poorly fitted or top-dose-only effect; inactive = no such curve, though single readings can be large or run the other way; note: % is set by controls: 0 for no effect and ±100 for the full control effect; nearly all actives have a fitted effect of over 50% in size
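Fission yeast RE007 carrying one integrated HIV-1 vpr copy, seeded at OD 0.01 in PMG+AL medium with 23 nL pinned compound. Grown 24 h at 30 degrees; viability read by BacTiter-Glo luminescence after 5 min.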
LmPK inhibitor: inhibitors of Leishmania mexicana pyruvate kinase; Potency, µM (doses to about 57.5 µM), without a hit: at the highest dose activity change, negative = inhibition, most hits filed as inhibitors; purified LmPK, Kinase-Glo ATP luminescence, 1 h; 0.37% of 290,000 active; note: % is set by controls: 0 for no effect and ±100 for the full control effect
Target sequence (Q27686 whole entry, looked up): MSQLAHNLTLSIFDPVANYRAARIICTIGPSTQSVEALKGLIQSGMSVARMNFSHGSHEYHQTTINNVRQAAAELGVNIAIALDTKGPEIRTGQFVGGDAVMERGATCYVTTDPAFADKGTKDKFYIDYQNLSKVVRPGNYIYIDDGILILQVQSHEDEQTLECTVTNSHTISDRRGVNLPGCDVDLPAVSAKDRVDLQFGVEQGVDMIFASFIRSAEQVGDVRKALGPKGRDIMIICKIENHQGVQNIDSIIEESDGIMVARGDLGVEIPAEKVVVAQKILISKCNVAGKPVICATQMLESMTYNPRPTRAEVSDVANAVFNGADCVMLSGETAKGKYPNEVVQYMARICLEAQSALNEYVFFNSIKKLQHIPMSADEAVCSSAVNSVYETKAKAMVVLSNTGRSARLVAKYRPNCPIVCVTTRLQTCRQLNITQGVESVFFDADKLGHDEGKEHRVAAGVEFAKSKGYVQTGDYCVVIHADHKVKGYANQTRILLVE
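Screened at intermediate enzyme activity to detect both inhibitors and activators: LmPK at 0.1 nM, with a 0.5 nM enzyme column as activation reference. PEP 0.5 mM, ADP 0.1 mM; ATP detected by luminescence after 1 h.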
NS1 inh: blocks influenza NS1 protein function. Potency, µM (highest dose often 46.1 µM), inactives show top-dose activity, positive = more growth. 0.4% of 270,000 active. AID 2326; calls by dose curve; note: actives are rising curves; nearly all actives have a fitted effect of over 50% in size
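Growth recovery, yeast-based: influenza A NS1 expressed in S. cerevisiae causes slow growth, and suppressors are detected by OD600. The parent strain without NS1 is used as positive control.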
SARS PLpro yeast: SARS-CoV PLP inhibition in yeast. S. cerevisiae expressing SARS-CoV PLpro, growth rescue. Potency, µM (top dose mostly 32.9 µM), without a hit: at the top dose activity, positive = growth rescue, hits mostly activators. 0.19% of 330,000 active; calls by dose curve; note: 0% is about no effect; nearly all actives have a fitted effect of over 55% in size
Sm TGR inh: inhibitors of Schistosoma mansoni thioredoxin glutathione reductase | Q962Y6 | purified TGR, DTNB reduction, TNB absorbance 405 nm | Potency, µM (titrated, usually from 114 µM), without a hit: at the highest dose activity change, negative = inhibition, hits mostly inhibitors | 3% of 360,000 active | AID 485364; note: % is set by controls: 0 for no effect and ±100 for the full control effect; nearly all actives have a fitted effect of over 60% in size
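TGR 20 nM + NADPH 100 uM (dispensed conc.), cpd preinc 15 min RT; start with NADPH (500 uM addition) then DTNB (15 mM addition). Kinetic TNB absorbance, 405 nm filter. Four-parameter Hill fit across titration.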
* = called active by the depositor; ! = not active in a repeat; [ ] = dose if it differs, or a comment. Unless noted, calls come from the whole dose curve; as a rule, active = well fitted curve in the direction sought with a large enough effect; inconclusive = small, poorly fitted or top-dose-only effect, or another doubt; inactive = no such curve, though single readings can be large; an effect the other way counts as inactive or inconclusive. Potency is the fitted concentration of half-maximal effect.

`COc1cccc(-c2nc(CS(=O)(=O)CC(=O)NCCc3ccc(OC)cc3OC)c(C)o2)c1` gave TbPYK inhibitor -1.3%, RE007 growth inh 18.4%, LmPK inhibitor -0.4%, NS1 inh -8.2%, SARS PLpro yeast 1.0% and Sm TGR inh 25.1µM*!.
COC(=O)c1ccccc1NC1CC(=O)N(c2c(C)cccc2C)C1=O (stereo unspecified) was read as TbPYK inhibitor -3.9%, RE007 growth inh -2.5%, LmPK inhibitor 3.3%, NS1 inh 10.7%, SARS PLpro yeast -29.2% and Sm TGR inh 7.08µM*.
For CCc1ccc(NC(=O)COCc2cc(-c3ccc(F)cc3)on2)cc1 the results were TbPYK inhibitor 6.1% and Sm TGR inh 1.7%.
`CCOC(=O)c1sc2ccccc2c1S(=O)(=O)N1CCN(c2cc(C)ccc2C)CC1` gave TbPYK inhibitor -10.3% and Sm TGR inh 7.1%.
`O=C1COc2ccc(C(=O)COC(=O)c3ccc([N+](=O)[O-])cc3Cl)cc2N1` gave TbPYK inhibitor -4.0%, RE007 growth inh 6.9%, SARS PLpro yeast -2.2% and Sm TGR inh 39.8µM*.
`Cc1ccc(COc2ccc(Br)cc2/C=N/O)cc1` gave TbPYK inhibitor -2.7%, RE007 growth inh 31.6µM*, LmPK inhibitor 3.0%, NS1 inh -19.8%, SARS PLpro yeast -20.8% and Sm TGR inh -14.7%.
`ClCc1ncc(-c2ccc(Cl)cc2)o1` gave TbPYK inhibitor -0.5%, RE007 growth inh -9.9%, LmPK inhibitor -3.3%, SARS PLpro yeast 0.4% and Sm TGR inh 25.1µM*.
CN(C[C@H](Cc1ccccc1)N(C[C@H](Cc1cccc2ccccc12)N(CCc1ccccc1)N=O)N=O)N=O was read as TbPYK inhibitor -6.7%, RE007 growth inh -5.8%, LmPK inhibitor -0.8%, NS1 inh inconclusive, SARS PLpro yeast 0.0% and Sm TGR inh 35.5µM*.
`Cc1ccc2oc(C(=O)Nc3ccc(S(=O)(=O)Nc4nc(C)cc(C)n4)cc3)cc(=O)c2c1` gave TbPYK inhibitor 1.1% and Sm TGR inh -0.2%.
Cc1ccc(NC(=O)COC(=O)CCc2c[nH]c3ccccc23)cc1 was read as TbPYK inhibitor 6.2% and RE007 growth inh 3.1%.
For CC(C)(C)c1c2c(c(C(C)(C)C)c3c1OCN(Cc1ccccc1)C3)OCN(Cc1ccccc1)C2 the results were NS1 inh -10.6%.
For O=C(Cc1csc(-c2ccccc2)n1)NCc1ccc(F)cc1 the results were TbPYK inhibitor -0.9%, RE007 growth inh -13.1%, LmPK inhibitor 5.0%, NS1 inh -10.8%, SARS PLpro yeast -28.5% and Sm TGR inh 6.0%.
For COc1ccc(-n2c(C)cc(C(=O)CN3C(=O)c4ccccc4C3=O)c2C)cc1 the results were TbPYK inhibitor 3.9%, RE007 growth inh 22.2%, LmPK inhibitor 3.9%, NS1 inh -4.6%, SARS PLpro yeast 12.9% and Sm TGR inh 5.5%.
`COc1ccc(N(CC(=O)NCc2ccccc2Cl)S(=O)(=O)c2c(C)[nH]c(=O)[nH]c2=O)cc1` gave TbPYK inhibitor 0.0% and Sm TGR inh -1.2%.
For Cc1cc(C)c(Cn2cnc3nc4c(cc3c2=O)CCCC4)c(C)c1 the results were TbPYK inhibitor 1.8% and Sm TGR inh -2.9%.
For Oc1c(Br)cc(/C=N/n2c(-c3ccccc3)n[nH]c2=S)c(O)c1Br the results were TbPYK inhibitor inconclusive, RE007 growth inh 6.7%, LmPK inhibitor inconclusive, NS1 inh -45.0%, SARS PLpro yeast 3.2% and Sm TGR inh -58.6%.
`COc1ccc(CCNC(=O)Cn2cc(S(=O)(=O)Cc3ccccc3F)c3ccccc32)cc1OC` gave TbPYK inhibitor -1.0%[15.4 µM] and Sm TGR inh 0.3%.
Cc1cccn2c(=O)c(/C=C(\C#N)C(N)=O)c(Oc3ccccc3)nc12 was read as TbPYK inhibitor -22.9%, RE007 growth inh -22.6%, LmPK inhibitor -8.1%, NS1 inh 2.8%, SARS PLpro yeast 1.6% and Sm TGR inh 31.6µM*.
Screening O=C(/C=C/c1cccs1)c1cc(Cl)ccc1O returned TbPYK inhibitor -1.3%, RE007 growth inh -20.9%, LmPK inhibitor -4.6%, NS1 inh -1.8%, SARS PLpro yeast -1.2% and Sm TGR inh -23.5%.
CCOc1ccc(NC(=O)CN2CCSc3ccc(S(=O)(=O)N4CCCC4)cc32)cc1 was read as TbPYK inhibitor -3.6% and Sm TGR inh 3.2%.
CC(C)c1nc2sc3c(SCC(=O)NCc4ccco4)ncnc3c2c2c1CCC2 was read as TbPYK inhibitor -10.4%, RE007 growth inh -0.2%, LmPK inhibitor 1.0%, NS1 inh 5.5%, SARS PLpro yeast -5.8% and Sm TGR inh 25.1µM*.
For CC(C)(C)c1ccccc1NC(=O)CN1C(=O)NC(Cc2ccccc2)C1=O (stereo unspecified) the results were TbPYK inhibitor -6.3%, RE007 growth inh -9.8%, SARS PLpro yeast 3.5% and Sm TGR inh 50.1µM*.
`CCN1CCOC(=O)C1CC(=O)Nc1cc(Cl)ccc1OC` (stereo unspecified) gave TbPYK inhibitor -7.5% and Sm TGR inh 14.1µM*.
CCCOc1ccc(NC(=O)CC2C(=O)N(c3cccc(OC)c3)C(=O)N2CCc2ccncc2)cc1 (stereo unspecified) was read as TbPYK inhibitor 2.7% and Sm TGR inh 1.5%.
Screening COc1ccc(-c2cc(C(F)(F)F)nc(SCC(=O)NCc3ccco3)n2)cc1OC returned TbPYK inhibitor -10.6%, RE007 growth inh 14.5%, LmPK inhibitor 3.1%, NS1 inh 2.2%, SARS PLpro yeast -8.1% and Sm TGR inh 44.7µM*.
COCCNc1oc(/C=C/c2cccc(OC)c2)nc1S(=O)(=O)c1ccccc1 was read as TbPYK inhibitor 3.9% and RE007 growth inh -0.4%.
Screening O=C(CN1CCC(n2nnc3cc(F)ccc32)CC1)NCc1ccco1 returned TbPYK inhibitor -2.9%, RE007 growth inh 10.2%, LmPK inhibitor 2.0%, NS1 inh inconclusive, SARS PLpro yeast 3.7% and Sm TGR inh 44.7µM*.
For O=C1CCN(Cc2ccccc2)S(=O)(=O)c2ccccc21 the results were TbPYK inhibitor -8.8%, RE007 growth inh -3.6%, LmPK inhibitor 3.1%, NS1 inh 4.6%, SARS PLpro yeast 0.0% and Sm TGR inh 20µM*.
For CC(=O)n1cc([C@@H]2C=C(C(=O)N3CCN(Cc4ccc5c(c4)OCO5)CC3)O[C@H](OCCCCO)C2)c2ccccc21 the results were TbPYK inhibitor -4.2%, RE007 growth inh -12.3%, LmPK inhibitor 6.4%, NS1 inh -6.2%, SARS PLpro yeast 1.0% and Sm TGR inh -6.3%.
For O=C(Nc1ccc2c(c1)OCO2)C1CCN(Cc2cc3c(cc2O)OCO3)CC1 the results were TbPYK inhibitor -0.8%, RE007 growth inh 7.9%, LmPK inhibitor 5.2%, NS1 inh 0.7%, SARS PLpro yeast 0.1% and Sm TGR inh 2.82µM*.
